JMJD2A Tudor inh – JMJD2A Tudor domain (human) inhibition. hit rate 4.4% among 390,000. Potency, µM (series often up to 114 µM), for inactives: at the highest dose activity change, negative = inhibition, usual class: inhibitors. AID 504339. AlphaScreen JMJD2A-Tudor / H3K4me3 peptide binding; note: potency is the fitted concentration of half-maximal effect; % is set by controls: 0 for no effect and ±100 for the full control effect; nearly all actives have a fitted effect of over 50% in size
PI5P4K alpha inh – inhibitors of human PI5P4K alpha. P48426. AID 652105. max response, %. PI5P4Kalpha enzyme, ADP-Glo luminescence, 60 min; active compounds read low. hit rate 1.2% among 330,000; active = max response of -50% or lower; inconclusive = between -30% and -50%; inactive = -30% or higher; note: value at the top dose of about 77 µM; % is set by controls: 0 for no effect and ±100 for the full control effect
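PI5P4Kalpha ADP-Glo assay; 5 microM ATP final; 60 min RT reaction; HEPES pH 7.4/EGTA/CHAPS, 5% DMSO; controls lacking substrate or enzyme; luminescent end-point.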
HP1b chromo inh – HP1-beta chromodomain-methylated histone interaction inhibition; P83916; hit rate 0.56% among 390,000; Potency, µM (titrated, usually from 114 µM), for the others: top-dose activity change, negative = inhibition, hits mostly inhibitors; AlphaScreen HP1-beta / biotin-H3K9me3 peptide binding; AID 540317; note: potency is the fitted concentration of half-maximal effect; nearly all actives have a fitted effect of over 70% in size
Target sequence (P83916 whole entry, looked up): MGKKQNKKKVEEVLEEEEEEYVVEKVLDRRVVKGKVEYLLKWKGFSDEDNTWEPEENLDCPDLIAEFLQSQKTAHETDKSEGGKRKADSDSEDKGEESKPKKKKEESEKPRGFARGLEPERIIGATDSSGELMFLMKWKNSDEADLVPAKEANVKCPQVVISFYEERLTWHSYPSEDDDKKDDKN
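AlphaScreen: HP1-beta (50 nM) preformed 30 min with biotin-H3(1-18)K9me3 peptide (50 nM) in PBS pH 7.4, 0.01% Tween-20. Compound added for 30 min at RT, then streptavidin donor/nickel chelate acceptor beads (10 ug/mL) for 30 min.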
G9a block – G9a (human) methyltransferase inhibition. Q96KQ7. G9a H3K9 monomethylation, AlphaScreen, 2 h. Potency, µM (top dose mostly 102 µM), inactives show top-dose activity, negative = inhibition, usual class: inhibitors. hit rate 8.8% among 350,000; note: potency is the fitted concentration of half-maximal effect; % is set by controls: 0 for no effect and ±100 for the full control effect; nearly all actives have a fitted effect of over 75% in size
Target sequence (Q96KQ7 913-1193 limits assumed): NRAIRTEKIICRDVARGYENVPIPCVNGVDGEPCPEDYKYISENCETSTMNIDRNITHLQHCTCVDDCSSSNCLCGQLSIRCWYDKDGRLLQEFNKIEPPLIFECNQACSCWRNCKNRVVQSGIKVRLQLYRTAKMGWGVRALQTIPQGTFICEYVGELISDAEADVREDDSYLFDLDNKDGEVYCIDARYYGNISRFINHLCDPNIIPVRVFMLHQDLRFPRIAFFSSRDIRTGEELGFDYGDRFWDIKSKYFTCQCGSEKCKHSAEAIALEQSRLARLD
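G9a (20 nM) was preincubated 15 min with compound, then reacted 2 h at room temperature with 500 nM biotin-H3K9 peptide and 20 µM SAM. Monomethyl-H3K9 detected by AlphaScreen using anti-H3K9me1 antibody.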
PLK1 PBD block – PLK1 (human) polo-box domain binding inhibition; P53350; Plk1 PBD binding of FITC phosphopeptide, fluorescence polarization; Potency, µM, for inactives: max response, negative = inhibition, usual class: inhibitors; hit rate 2.8% among 360,000; note: potency is the fitted concentration of half-maximal effect; series mostly up to about 57 µM; % is set by controls: 0 for no effect and ±100 for the full control effect; nearly all actives have a fitted effect of over 65% in size
BAZ2B inh – inhibitors of human BAZ2B bromodomain; Q9UIF8; AlphaScreen BAZ2B-H3K14Ac peptide displacement; Potency, µM (doses to about 114 µM), for the others: at the top dose activity change, negative = inhibition, hits mostly inhibitors; hit rate 4.4% among 360,000; AID 504333; note: potency is the fitted concentration of half-maximal effect; % is set by controls: 0 for no effect and ±100 for the full control effect; nearly all actives have a fitted effect of over 60% in size
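In this displacement format the biotinylated H3(5-23) peptide acetylated at Lys14 serves as ligand at 50 nM, with BAZ2B at 50 nM in PBS pH 7.4 containing 0.01% Tween-20. Donor and acceptor beads are 10 ug/mL final.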
Active calls of the source: *; ? = inconclusive; · = no result shown; ! = not active in a repeat; [ ] = another dose, or the depositor's remark. Rows were chosen to be rich in hits. Some 12% of all compounds tested hit in one or more screens of this group. Unless noted, calls come from the whole dose curve; as a rule, active = well fitted curve in the direction sought with a large enough effect; inconclusive = small, poorly fitted or top-dose-only effect, or another doubt; inactive = no such curve, though single readings can be large; an effect the other way counts as inactive or inconclusive.

SMILES	JMJD2A Tudor inh	PI5P4K alpha inh	HP1b chromo inh	G9a block	PLK1 PBD block	BAZ2B inh
COc1cc(NC(=O)C(OC(=O)CNC(=O)c2ccccc2)c2ccccc2)c(OC)cc1Cl (configuration not stated)	-26.7%	·	·	·	·	·
CCC(=O)Nc1cc(C(=O)O)ccc1Sc1ccc(C)cc1	-10.6%	-4.6	44.0%	?	-7.2%	-11.7%
CCOc1ccc(-c2nnc3ccc(SCC(=O)Nc4nc5ccc(C)cc5s4)nn23)cc1	-7.1%[57.1 µM]	-6.8	52.0%	44.7µM*	-23.4%	2.4%
CCOc1ccc(-n2c(=O)c3c(C)c(C)sc3n(Cc3cc(=O)n4cc(Cl)ccc4n3)c2=O)cc1	-9.6%	·	22.7%	4.6%[59 µM]	·	2.1%
O=C(NNc1ccccc1[N+](=O)[O-])Nc1ccccc1	-23.4%	·	5.6%	?	-8.9%	?
CCOC(=O)c1nnsc1-c1ccc(-c2snnc2C(=O)OCC)cc1	-2.1%	-12.8	43.1%	7.2%	-7.5%	0.7%
O=C(O)c1cccc2c1Cc1cc(Cl)ccc1-2	-9.0%	2.1	15.9%[57 µM]	·	-7.2%	·
COc1cccc(-c2nc(SCC(=O)Nc3nc(-c4ccccc4)c(C)s3)[nH]c(=O)c2C#N)c1	-31.3%	?	7.7%	?	21.2µM*	?
Cc1cccc(C(=O)O/N=C(\N)CS(=O)(=O)c2ccccc2)c1	-2.3%	-8.3	46.3%	27.4%	-0.1%	-16.9%
COCCN1C(=O)N[C@@H](c2cccc(C(F)(F)F)c2)C(C(=O)OC)=C1C	?	-3.8	16.6%	·	29.9µM*	·
C1CCN(CC2CCCCN2)CC1 (configuration not stated)	?	0.1	31.5%	·	5.3%	·
COc1ccc(NC2CC(=O)N(c3cccc(C)c3)C2=O)cc1 (configuration not stated)	-15.4%	·	3.4%	2.5%[59 µM]	-18.0%	-27.6%
C1=CC2=NC34CCCCC3CC3=C(CCCC3)N4C2=CC1=NC1CCCCC1 (configuration not stated)	?	4.6	?	·	1.7%	·
O=C1NC(=O)C(=Cc2ccco2)S1	-12.4%	-3.0	19.0%	·	-8.2%	·
CCOc1cc2sc(N3CCC(C(=O)Nc4ccccc4C(=O)OC)CC3)nc2cc1Br	-10.5%	·	14.7%	-3.5%[59 µM]	·	-8.6%
CCN(CC)S(=O)(=O)c1ccc(-c2csc(C)n2)cc1	?	?	22.3%	·	9.47µM*	12.6%
CCN(CC(=O)Nc1ccc(S(=O)(=O)N2CCCC2)cc1)Cc1ccccc1	-5.5%	0.8	28.3%	44.7µM*	-2.3%	4.9%
CCOC(=O)c1c(-c2cccc([N+](=O)[O-])c2)csc1NC(=O)CCCOc1ccccc1	4.8%	1.4	31.9%	-23.6%	-10.5%	19.6%
Cc1ccn2cc(CC(=O)O)nc2c1	39.8µM*	-0.6	70.8µM*	20µM*	-15.3%	56.2µM*
C=CCNc1nc(-c2cccs2)c(CC(=O)O)s1	4.2%	-6.5	-8.1%	-4.5%[12.7 µM]	?	?
COc1ccc(SCc2cc(=O)c3cc(Cl)ccc3[nH]2)cc1	-3.6%	·	34.7%[57 µM]	3.2%[59 µM]	·	-1.0%
Cc1cc(N/N=C/c2ccc(N(C)C)cc2)nc(NCc2ccccc2)n1	?	-6.5	-10.1%	-4.1%	6.0%	12.6µM*
Cc1ccc(S(=O)(=O)N2CCOCC2)cc1C(=O)OCc1nnc(-c2ccccc2)o1	-7.8%	-10.5	16.1%	-8.0%	-6.1%	13.3%
O=C1c2ccccc2C(=O)C2OC12 (configuration not stated)	·	·	·	8.91µM*	·	-14.4%
CN(C(=O)CSc1nnc(C2CC2)n1C1CC1)C1(C#N)CCCCC1	0.7%	-2.3	34.4%	13.4%[2.33 µM]	1.3%	5.6%
SMILES	JMJD2A Tudor inh	PI5P4K alpha inh	HP1b chromo inh	G9a block	PLK1 PBD block	BAZ2B inh
CC(=O)Oc1ccc2cc(-c3nc4c(s3)CCc3ccccc3-4)c(=O)oc2c1	-0.8%[57.1 µM]	·	33.9%[57 µM]	·	·	·
CC1C/C(=C/c2ccco2)C(=O)/C(=C/c2ccco2)C1 (configuration not stated)	·	·	·	12.6µM*	·	35.5µM*
COc1ccc(-c2nc3cnc(N4CCOCC4)nc3n(Cc3cccs3)c2=O)cc1	·	·	·	2.5%[0.501 µM]	·	·
C=CCSC1=N/C(=C\c2cc(OCC)c(OC(C)=O)c([N+](=O)[O-])c2)C(=O)S1	17.8µM*	-72.3*	28.2µM*	12.6µM*	-26.5%	35.5µM*
COc1ccccc1NS(=O)(=O)c1ccc2oc(N)nc2c1	-7.7%	-1.5	-9.4%	25.1µM*	?	1.6%
Cc1ccc2cccc(NC(=O)c3ccc(-c4cc(Cl)ccc4Cl)o3)c2n1	-7.1%	·	14.3%	-8.7%[59 µM]	·	-13.9%
O=C1CC(c2ccco2)CC2=C1C1c3ccccc3C(=O)N1c1ccccc1N2 (configuration not stated)	-23.2%	-3.4	-12.1%	17.8µM*	-2.4%	?
CCN1CCN(c2ccc(NC(=O)Cc3ccccc3)cc2)CC1	-11.4%	0.3	21.6%	-33.1%[12.7 µM]	0.5%	-35.5%
O=C(Nc1ccc(N2CCOCC2)c(C(=O)O)c1)c1ccc(Br)cc1	70.8µM*	·	32.6%	-37.3%[59 µM]	·	?
Cc1cccc(NC(=O)c2sc3nc4c(c(-c5cccs5)c3c2N)CN(C)CC4)c1	?	-24.5	-18.1%	44.7µM*	-27.8%	?
CN(C)C=Nc1nc2ccccc2nc1N1CCCC1	12.3%	0.1	88.5%	44.7µM*	-10.3%	-0.3%
CNC(=O)C1(C(F)(F)F)C/C(=C\Cc2ccccc2)CCCO1 (configuration not stated)	-9.7%	·	34.7%	·	·	·
COc1ccc(N/C=C2/Sc3ccccc3NC2=O)cc1	-26.8%	-54.7*	12.0%	?	-8.1%	-20.5%
CC1(C(=O)NS(=O)(=O)C2CC2)CCCN(C(=O)c2cccc(Cl)c2)C1 (configuration not stated)	·	8.2	·	·	-4.8%	·
O=C(OCc1ccccc1Cl)c1ccc(-c2nnn(Cc3ccccc3)n2)cc1	-1.9%	·	35.8%	-3.4%[59 µM]	·	-2.0%
O=Cc1ccc2cccnc2n1	?	2.8	43.9%	39.8µM*	-12.7%	-7.6%
CCOC(=O)N1CCC(Nc2c(NCCCN(CC)c3cccc(C)c3)c(=O)c2=O)CC1	?	1.8	-8.1%	50.1µM*	-13.3%	?
CCC(=O)N1N=C(c2ccc(NS(C)(=O)=O)cc2)CC1c1ccc(N(C)C)cc1 (configuration not stated)	?	-0.1	-14.8%	44.7µM*	-8.1%	·
CC(C)OC(=O)c1c(NC(=O)c2cc3nc(-c4ccccc4)cc(C(F)(F)F)n3n2)sc2c1CCCC2	-19.7%	·	-5.8%	12.6µM*	·	-2.3%

Screening results as filed in PubChem.
